Test results: PubChem BioAssay AID1159580 (chemical genetic matrix, 2015)
Among all 5,500 compounds or so, about 2,000 (36%) were called active. Another 18% or so got no clear call; they are omitted. Cut-off read from the data, not from the text of the source: active = normalized growth mostly below about 0.91 (no sharp cut-off); inconclusive = no clear call, values can overlap the other calls; inactive = mostly above about 0.92. Some of the results follow.

Test: chemical genetic growth profiling, strain panel (AID 1159580);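 note: tested at 20 µM; growth read once vehicle control cultures reached saturation at 30 °C; 1 = growth at the plate median or of vehicle wells; lower values mean less growth of the strain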
Settings: S. cerevisiae deletion strains, growth OD

Measured: normalized growth

Oc1ccc2c3c1O[C@H]1c4[nH]c5c(c4C[C@@]4(O)[C@@H](C2)N(CC2CC2)CC[C@]314)C[C@@]1(O)[C@H]2Cc3ccc(O)c4c3[C@@]1(CCN2CC1CC1)[C@H]5O4
inactive: locus YAL013W, strain DEP1, active compounds read low 0.969 | locus YAL040C, strain CLN3, active compounds read low 1 | locus YCL061C, strain MRC1 (second series), active compounds read low 0.962 | locus YDR363W, strain ESC2, active compounds read low 1.02 | locus YER002W, strain NOP16, active compounds read low 0.996 | locus YGR078C, strain PAC10, active compounds read low 0.986 | locus YMR263W, strain SAP30, active compounds read low 0.982 | locus YMR307W, strain GAS1, active compounds read low 1.03 | locus YNL175C, strain NOP13, active compounds read low 1 | locus YNL197C, strain WHI3, active compounds read low 0.978 | locus YNL224C, strain SQS1, active compounds read low 1 | locus YNL322C, strain KRE1, active compounds read low 0.958 | locus YOR083W, strain WHI5 (second series), active compounds read low 1.01 | locus YPL241C, strain CIN2, active compounds read low 0.968
